Structures are written as SMILES. About 800 (1.6%) of roughly 50,000 compounds showed an effect of 50% or more. This is one part of a sample in which strong results are shown more often than they occur.

Bcl-2-like protein 10 (Homo sapiens), sequence (Q9HD36 whole entry, looked up): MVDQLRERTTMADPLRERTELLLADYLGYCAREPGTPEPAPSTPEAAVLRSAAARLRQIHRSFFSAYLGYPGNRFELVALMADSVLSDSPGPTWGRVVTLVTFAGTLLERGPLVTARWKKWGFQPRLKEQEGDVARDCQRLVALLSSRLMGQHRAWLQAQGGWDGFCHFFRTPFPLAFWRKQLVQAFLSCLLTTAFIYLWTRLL

The test has as its target Bcl-2-like protein 10 (Homo sapiens) (UniProt Q9HD36). Put plainly: TR3 peptide-Bcl-B binding displacers, biochemical primary FP assay, phenotype converters (AID 1240).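 Also: 0% = Bcl-B with tracer peptide and DMSO and 100% = tracer peptide lacking Bcl-B.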 To be noted: GST-Bcl-B / FITC-TR3 peptide fluorescence polarization; stronger effect = higher value; compound at 3.75 mg/L.
In the case of `COc1ccc(-c2nc(NC(=O)c3ccccc3F)sc2-c2ccc([N+](=O)[O-])cc2)cc1`, the displacement came to 13.6%. Under `CCN(CC)CCCCCCOc1ccc(OC)cc1` stands 10%; under `Cc1ccc(N(CC(=O)O)S(=O)(=O)c2ccc(F)cc2)cc1`, 8.4%; under `CC(C)Cc1nnc(NC(=O)Nc2ccc(Cl)c(Cl)c2)s1`, 3.9%.

For the molecule `Cc1ccc(-c2ccc(OCC(=O)N3CCCc4ccccc43)cc2)cc1`, the displacement is 59.3%.

For `CCOc1ccccc1/C=C1\C(=O)NC(=O)N(c2ccc(Br)c(C)c2)C1=O`, the displacement came to -7.9%. For the molecule `C/C(=N\NC(=O)c1ccncc1)c1ccco1`, the displacement was determined as -4.8%. Take `CCOc1cc(C=C2C(=O)NC(=O)NC2=O)ccc1OCc1c(C)no[n+]1[O-]`: the displacement was determined as 108%.

As to `O=C(Nc1ccc(Br)cc1)c1ccccc1C(F)(F)F`, the displacement was found to be 23.2%. With `COc1ccc(/C=C2/SC(=S)NC2=O)cc1OCc1ccc(Cl)cc1`, the displacement was determined as 4.2%.

On to `Cc1ccc(C(=O)/C=C/c2ccc(-c3ccc(Cl)cc3)o2)cc1`, for which the displacement is 17.9%. For `COc1cc(OC)c(/C=C2/SC(NC(C)=O)=NC2=O)cc1Br`, the displacement turned out to be 138%. Under `Cc1ccc(-n2c(C)cc(/C=C3\NC(=O)NC3=O)c2C)cc1C` stands 11.1%; under `Cc1cc(-c2ccc(C=C3C(=O)NC(=S)NC3=O)o2)c([N+](=O)[O-])cc1C`, 26.1%. Consider `COc1ccc(C=C2C(=O)N(C)C(=O)N(C)C2=O)cc1O`, for which the displacement was -7.9%. As to `Cc1ccc(CNC(=O)C(=O)NC(C)C)cc1`, the displacement amounted to 4.4%.

Regarding `COc1ccccc1-n1c(O)c(C=Nc2ccccc2Cl)c(=O)[nH]c1=O`, the displacement is 1.2%. As for `O=C1C(C=NCc2ccc3c(c2)OCO3)=C(O)c2ccccc21`, the displacement turned out to be 134%.

As for `CCOc1ccc(C2C(C(=O)/C=C/c3ccccc3)=C(O)C(=O)N2CCCCCC(=O)O)cc1` (stereo unspecified), the displacement amounted to -1%. For `O=C1C(=C/C=C/c2ccccc2)C(=O)c2ccccc21`, the displacement turned out to be 75%. For `NC1=NC(=O)/C(=C/c2ccc(Br)cc2)S1`, the displacement was 3.7%.

`Cc1ccc(NC(=O)CN(c2ccc(C(C)C)cc2)S(=O)(=O)c2ccccc2)c(C)c1`: the displacement was 5.6%.

With `O=C(NC(=S)Nc1ccc2oc(-c3ccccc3)nc2c1)c1ccccc1`, the displacement was -10.6%. The result for `COc1ccccc1N1C(=O)/C(=C/c2ccc(N(C)C)cc2)SC1=S` reads -8.2%; that for `COc1cc(/C=C(\C#N)c2nc(-c3ccc(-c4ccccc4)cc3)cs2)ccc1O`, 112%. On to `O=C1CC(c2ccccc2)CC(O)=C1C=Nc1ccc(Br)cc1` (stereo unspecified), for which the displacement amounted to -3.8%.

The record behind these values is PubChem BioAssay AID1240 (Sanford-Burnham Center for Chemical Genomics, 2008).
